# Results reported in PubChem BioAssay (NCI).
# About 79,000 compounds went through this panel and 15% of them were active in at least one assay; those are over-represented in the sample as a whole. Active and inactive are the calls of the source. No stated cut-off is given here; in the data, active means growth inhibition above about 70%; inactive means the rest.
# Experiment: NCI Yeast Anticancer Drug Screen. Data for the bub3 strain (AID 167)
# Conditions: S. cerevisiae bub3 mutant strain, at 50.0 µM, stronger effect = higher value
# Summary of the method: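 Whole-cell yeast assay. The mutant strain was incubated with compounds, and growth inhibition was determined by comparison with vehicle-treated cells.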
row,Compound,growth inhibition
1,[Au].[NH-]CC[NH-].[NH-]CC[NH-],-0.55% (inactive)
2,C1C[OH+]CC[OH+]CC[OH+]CC[OH+]CC[OH+]1.[Cl-].[V],-12% (inactive)
3,Clc1ccc(N=P(c2ccccc2)(c2ccccc2)c2ccccc2)cc1.[Cl][Cd][Cl],64.2% (inactive)
4,C=CCOCC1CO1 (stereo not drawn),-1.7% (inactive)
5,CC1CN1P(=O)(N1CCc2ccccc21)N1CC1C (stereo not drawn),5.9% (inactive)
6,CCCCCCCCCCCCCCCCS(=O)(=O)c1ccc(S(=O)(=O)F)cc1NC(=O)C(F)(F)F,12.6% (inactive)
7,CC(=O)c1ccc(Br)cc1,5.75% (inactive)
8,COc1cccc(N2CCNCC2)c1,-6.6% (inactive)
9,CCC(N)CBr (stereo not drawn),5.3% (inactive)
10,CN(C)C1C(=O)C(C(=O)NP(=O)(NCCCO)N(CCCl)CCCl)=C(O)C2(O)C(=O)C3=C(O)c4c(O)cccc4C(C)(O)C3CC12 (stereo not drawn),25.6% (inactive)
11,Cc1ccc(C[N+](C)(C)C)cc1,-10.1% (inactive)
12,NC1=NC(N)=N1,14.2% (inactive)
13,N=c1nc(N)n2c(N)nc(=N)n12,-1.75% (inactive)
14,O=[N+]([O-])c1cc(Br)c(O)c(Br)c1,6.75% (inactive)
15,O=C1CCC(=O)N1c1ccc([As](=O)(O)O)cc1,0.6% (inactive)
16,O=[N+]([O-])c1ccc(-n2nc3ccc4c(no[n+]4[O-])c3n2)cc1,-15.6% (inactive)
17,CN1CCN[C@@H]2CCCC[C@@H]21,5.65% (inactive)
18,N#CCC(=O)[O][Sn]([c]1ccccc1)([c]1ccccc1)[c]1ccccc1,97.8% (active)
